Source: PubChem BioAssay (several laboratories)
This is a sample that favours compounds with a hit; in the whole collection about 1.3% have one here.
S1P2 agonist = agonists of human S1P2 receptor; S1P2-expressing cell line, agonist reporter read-out; O95136; activation, % at 4.5 µM; 97,000 compounds, 0.46% hits; AID 729; in the data active = activation above about 16%;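 note: 0% = vehicle low control and 100% = maximal reference agonist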
Target sequence (O95136 whole entry, looked up): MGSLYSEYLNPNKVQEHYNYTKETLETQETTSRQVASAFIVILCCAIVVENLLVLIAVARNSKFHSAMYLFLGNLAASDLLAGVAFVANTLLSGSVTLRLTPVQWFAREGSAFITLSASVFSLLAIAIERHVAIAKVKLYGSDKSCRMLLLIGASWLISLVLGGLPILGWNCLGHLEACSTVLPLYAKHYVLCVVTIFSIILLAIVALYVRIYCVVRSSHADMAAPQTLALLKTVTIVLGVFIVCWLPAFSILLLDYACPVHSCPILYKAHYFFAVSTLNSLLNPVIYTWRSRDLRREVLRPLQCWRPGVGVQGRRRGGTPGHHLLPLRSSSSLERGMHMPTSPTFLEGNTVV
GALR2 blocker = GALR2 (human) receptor antagonism; O43603; GALR2-expressing cells, antagonist mode; inhibition, % at 4 µM; 140,000 compounds, 0.39% hits; AID 828;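 note: cells stimulated with galanin 1-16 at roughly its EC80; 0% = agonist challenge control and 100% = basal control without agonist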
Target sequence (O43603 whole entry, looked up): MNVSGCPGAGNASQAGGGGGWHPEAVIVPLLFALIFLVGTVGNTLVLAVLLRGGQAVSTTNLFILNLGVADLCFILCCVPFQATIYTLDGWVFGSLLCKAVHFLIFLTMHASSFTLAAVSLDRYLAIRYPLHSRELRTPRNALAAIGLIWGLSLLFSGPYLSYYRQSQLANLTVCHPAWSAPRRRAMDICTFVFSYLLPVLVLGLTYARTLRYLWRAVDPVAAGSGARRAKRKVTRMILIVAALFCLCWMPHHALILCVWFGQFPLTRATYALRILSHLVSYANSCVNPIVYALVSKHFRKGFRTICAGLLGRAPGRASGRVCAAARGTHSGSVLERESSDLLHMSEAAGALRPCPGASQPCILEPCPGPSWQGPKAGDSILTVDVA
S1P2 antag = S1P2 (human) receptor antagonism. O95136. cell-based S1P2 antagonist assay, inhibition at 5 uM. inhibition, % at 5 µM. 97,000 compounds, 0.21% hits. AID 736; in the data active = inhibition above about 45%;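 note: CRE beta-lactamase reporter cells expressing human S1P2 stimulated with S1P; 0% = agonist at EC80 alone and 100% = agonist plus reference antagonist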
cytoskel mod = modifiers of cytoskeleton assembly; HUVEC TNFa F-actin phalloidin imaging, high content; inhibition, % at 2 µM; 91,000 compounds, 0.18% hits;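 active = inhibition above the batch mean plus 3 SD and confirmed as a hit by visual image inspection, cut at about 30% in these data, passing the limit was not always enough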
GALR2 ag = GALR2 (human) receptor agonism; O43603; GALR2-expressing cells, agonist activation read-out; activation, % (test concentration not listed); 140,000 compounds, 0.48% hits; in the data active = activation above about 5%, passing the limit was not always enough;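 note: 0% = vehicle buffer wells and 100% = reference agonist at full effect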
GALR2 blk conf = GALR2 (human) antagonism confirmed; shares compounds with GALR2 blocker; GALR2-expressing cells, antagonist mode, inhibition; inhibition, % at 4 µM; 480 compounds, 60% hits; AID 866;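 note: cells stimulated with galanin at about its EC80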
BLA inh counter = counter-screen for GALR2 antagonists: beta-lactamase reporter inhibitors | CHO NFAT-BLA reporter, beta-lactamase FRET, thapsigargin-stimulated | shares compounds with GALR2 blocker | 480 compounds, 36% hits | inhibition, % at 4.2 µM;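 active = inhibition above the mean inhibition across tested compounds plus 3 SD, cut at about 27% in these data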;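 note: 0% = 500 nM thapsigargin stimulated wells and 100% = unstimulated BSA only wells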
Numbers without * were called inactive; nt = no result shown. Cut-off read from the data, not from the text of the source, unless noted: active = inhibition above about 27%; inactive = the rest.

SMILES | S1P2 agonist | GALR2 blocker | S1P2 antag | cytoskel mod | GALR2 ag | GALR2 blk conf | BLA inh counter
Cc1ccc(NC2=C/C(=N/S(=O)(=O)c3cccs3)c3ccccc3C2=O)cc1 | nt | 3.1 | nt | nt | 2.3 | nt | nt
CNC(=O)NC(=O)C(C)OC(=O)c1c2c(nc3ccccc13)/C(=C/c1cccs1)CC2 (stereo unspecified) | nt | 48.5* | nt | nt | 6.6* | 41.2* | 48.4*
COc1cc(N2CCCC2)c(OC)cc1/C=C(/C#N)c1ccc(Br)cc1 | 0.0 | 63.0* | 23.1 | nt | -3.2 | 10.6 | 16.6
Cc1ccc(-n2c(-c3ccc(Br)cc3)c[n+]3c2CCc2ccc4cccnc4c2-3)cc1 | -6.2 | 58.7* | 87.5* | 2.4 | 1.1 | 30.9* | 61.3*
O=C(CN1C(=O)CCC1=O)Nc1nc(-c2ccc(Oc3ccccc3)cc2)cs1 | nt | -2.9 | nt | nt | 0.0 | nt | nt
CCCCNC(=O)COC(=O)c1c2c(nc3ccccc13)/C(=C/c1cccs1)CC2 | nt | 27.3* | nt | nt | 8.0* | 41.4* | 50.9*
COc1cccc(NC(=O)c2cc(OC)c(OC)c(OC)c2Br)c1 | nt | -25.9 | nt | nt | 0.1 | nt | nt
Cc1cc(Nc2ccccc2)nc(NCc2ccccc2)n1 | nt | 42.2* | nt | nt | -0.7 | 49.9* | 30.7*
CCOC(=O)C1=C(O)c2ccccc2C(=O)/C1=C\c1ccc(C)cc1 | nt | 29.9* | nt | nt | -0.9 | 15.0 | 13.8
CCc1ccccc1NC(=S)N1CCN(c2ccccn2)CC1 | nt | 28.1* | nt | nt | -2.5 | 12.1 | -3.1
CC(NC(=O)CN(C)Cc1nc2ccccc2c(=O)[nH]1)c1ccccc1 (stereo unspecified) | -3.7 | 35.9* | -8.5 | -20.5 | -2.9 | 3.1 | 4.2
O=C1c2cccc3cccc(c23)C(=O)N1c1nccs1 | 0.0 | -14.5 | 11.8 | 12.2 | -1.4 | nt | nt
Cc1ccc(/C(C#N)=C\c2ccc(N3CCOCC3)o2)cc1 | -7.5 | 43.9* | 50.6* | 3.5 | -2.2 | 15.0 | 21.5
Cc1ccc(S(=O)(=O)/N=C2/C=C(Sc3ncn[nH]3)C(=O)c3ccccc32)c(C)c1 | nt | 27.1* | nt | nt | -1.1 | 15.6 | 26.7
CCCN1C(=O)/C(=C/c2ccc(C)o2)SC1=Nc1ccc(OC)cc1 | -10.2 | -8.9 | 3.4 | 3.2 | -1.7 | nt | nt
N#CCCN(Cc1cccnc1)C(=O)c1sc2cc(F)ccc2c1Cl | nt | 7.8 | nt | nt | -1.6 | nt | nt
N#Cc1c(-c2ccccc2F)cc(C2CC2)nc1SCC(=O)c1cccs1 | nt | 27.7* | nt | nt | -0.7 | 31.5* | 32.5*
CCCC(c1nnnn1Cc1ccco1)N1CCN(C2CCCC2)CC1 (stereo unspecified) | nt | 69.5* | nt | nt | -1.8 | 6.8 | 27.3*
CCS(=O)(=O)c1c([N+](=O)[O-])ncn1C | nt | 28.1* | nt | nt | -2.9 | 22.9 | 1.5
O=C(Nc1ccc(-c2nc3ncccc3o2)cc1)c1ccco1 | -4.0 | -18.9 | 12.4 | -8.8 | 0.5 | nt | nt
CN1CCN(c2ccccc2NC(=O)COc2ccc(Br)cc2)CC1 | -6.2 | -2.7 | 18.1 | -14.6 | -1.4 | nt | nt
Cc1ccc2nc(/C(C#N)=C\c3ccc(N4CCOCC4)o3)[nH]c2c1 | 0.0 | 28.6* | -26.8 | 11.4 | -0.4 | 23.1 | 6.3
O=S(=O)(/N=C(/c1ccc(F)cc1)N1CCCCC1)c1ccc(Cl)cc1 | nt | -5.1 | nt | nt | 0.0 | nt | nt
CC1Cc2ccccc2N1C(=O)CSc1nnc(-c2ccccc2)c(-c2ccccc2)n1 (stereo unspecified) | -5.0 | -11.1 | -7.8 | -5.7 | -0.9 | nt | nt
COc1ccccc1NC(=O)C1=C(C)NC2=C(C(=O)CC(c3ccc(OC)c(OC)c3)C2)C1c1coc2ccccc2c1=O (stereo unspecified) | nt | 18.5 | nt | nt | -3.9 | nt | nt
SMILES | S1P2 agonist | GALR2 blocker | S1P2 antag | cytoskel mod | GALR2 ag | GALR2 blk conf | BLA inh counter
C1=C(CCNc2ncnc3c2[nH]c2ccccc23)CCCC1 | nt | 47.9* | nt | nt | -0.3 | 60.6* | 14.0
Cc1ccc(C2CC(c3ccccc3)=NN2C(=O)CSc2nnc(-c3ccc(Cl)cc3)o2)o1 (stereo unspecified) | -1.4 | -3.6 | 15.6 | -5.9 | -1.9 | nt | nt
Cc1cc(Nc2cccc(F)c2)nc(NCc2ccccc2)n1 | nt | 22.7 | nt | nt | 0.4 | nt | nt
Cc1nn(C)c(C)c1C1C(C#N)=C(N)OC2=C1C(=O)CCC2 (stereo unspecified) | nt | -2.6 | nt | nt | 0.0 | nt | nt
CCOC(=O)c1[nH]c(C)c(C(=O)OCCOc2cccc(C)c2)c1C | nt | -11.0 | nt | nt | -0.8 | nt | nt
COc1ccc(C2=Nn3c(nnc3-c3ccccn3)SC2)cc1OC | 13.1 | -9.7 | -44.1 | 21.3 | 1.1 | nt | nt
O=C(NC1CC1)c1ccc2c(c1)C1C3CCC(C3)C1C(c1ccccc1)N2 (stereo unspecified) | nt | -3.2 | nt | nt | -1.6 | nt | nt
Cn1c(CSc2nc3ccccc3n2C)nc2ccccc21 | -3.3 | 0.2 | 7.7 | -19.3 | -0.7 | nt | nt
O=C1c2cccc3c([N+](=O)[O-])ccc(c23)C(=O)N1c1nccs1 | -10.1 | 49.5* | 50.8* | -16.7 | 1.5 | 55.3* | 34.6*
c1cnc2c(c1)ccc1cccnc12 | nt | 36.2* | nt | nt | -2.3 | 48.4* | -1.6
CC(C)c1cc(C(=O)N/N=C/c2cccnc2)n[nH]1 | nt | -9.6 | nt | nt | 1.1 | nt | nt
O=C(COC(=O)Cn1cnc2ccccc2c1=O)Nc1ccccc1Sc1ccc(Cl)cc1 | nt | -8.8 | nt | nt | -0.6 | nt | nt
CCn1c2ccccc2c2cc(NC(=O)c3cc(OC)c(OC)c(OC)c3)ccc21 | 5.0 | 28.7* | -12.6 | -3.5 | 0.6 | 42.5* | 67.3*
CN(C)c1ccc(CC(=O)c2nc3ccccc3s2)cc1 | nt | -1.6 | nt | nt | 0.4 | nt | nt
Cc1ccc(F)cc1NC(=O)c1ccc(NS(=O)(=O)c2ccc(Br)s2)cc1 | nt | 1.3 | nt | nt | -0.2 | nt | nt
CC(C)(C)C(=O)/C(=C\c1ccc([N+](=O)[O-])cc1)n1cncn1 | -9.4 | 55.9* | 66.2* | 5.4 | 1.4 | 72.6* | 56.8*
COc1cc(Nc2cc(C)nc3ncnn23)cc(OC)c1 | nt | 30.2* | nt | nt | -2.0 | 3.8 | 5.5
Cc1ccc(Cl)c(NC(=O)COC(=O)c2ccccc2C(=O)c2ccc(Cl)c([N+](=O)[O-])c2)c1Cl | nt | 69.2* | nt | nt | 0.5 | 80.1* | 71.1*
COc1ccc(CCNc2ncnc3c2oc2ccccc23)cc1OC | -5.0 | 27.5* | 67.2* | -1.3 | -0.6 | 38.1* | -0.8
COc1ccc(CCNC(=O)CCC(=O)Nc2nnc(C(C)C)s2)cc1OC | nt | -3.3 | nt | nt | -1.3 | nt | nt
c1ccc2c(c1)OCC(CNc1ncnc3sccc13)O2 (stereo unspecified) | nt | 42.3* | nt | nt | 0.0 | 54.2* | 11.3
Cc1cc(/C=N/n2cnnc2)c(C)n1-c1ccc(OCc2ccc(Cl)cc2)cc1 | -6.8 | 44.6* | 76.7* | -9.4 | 0.7 | 40.2* | 18.6
COc1ccc(Oc2nc3ccccc3nc2C(F)(F)F)cc1 | 0.4 | 5.4 | -5.3 | -23.3 | -2.3 | nt | nt
Cc1ccc2[nH]c3c(N4CCc5ccccc5C4)ncnc3c2c1 | -9.1 | 53.7* | 82.9* | -28.3 | -0.8 | 51.5* | 16.1
N#Cc1ccc(-c2ccccc2)nc1SCC(=O)c1cc2ccccc2oc1=O | -7.2 | 38.4* | 30.5 | -3.4 | -0.8 | 20.8 | 19.5
